In PubChem BioAssay AID623992 (NMMLSC, 2012):
Measured potencies and affinities stand elsewhere. Active and inactive are the calls of the source.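 The calls were made as follows: active = compounds whose fitted half-maximal effective concentration for blocking dye efflux is below 100 µM; inactive = the rest.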

Each compound was assayed against Benomyl/methotrexate resistance protein (Candida albicans) (UniProt P28873) (assay: CaMdr1 efflux pump inhibitor potency, dose response, singleplex, Cherry Pick2 set (AID 623992)). Details: S. cerevisiae AD/CaMDR1, Nile Red efflux, flow cytometry; series mostly up to 100 µM; efflux inhibition response: at the top concentration.
Sequence of Benomyl/methotrexate resistance protein (Candida albicans) (P28873 whole entry, looked up): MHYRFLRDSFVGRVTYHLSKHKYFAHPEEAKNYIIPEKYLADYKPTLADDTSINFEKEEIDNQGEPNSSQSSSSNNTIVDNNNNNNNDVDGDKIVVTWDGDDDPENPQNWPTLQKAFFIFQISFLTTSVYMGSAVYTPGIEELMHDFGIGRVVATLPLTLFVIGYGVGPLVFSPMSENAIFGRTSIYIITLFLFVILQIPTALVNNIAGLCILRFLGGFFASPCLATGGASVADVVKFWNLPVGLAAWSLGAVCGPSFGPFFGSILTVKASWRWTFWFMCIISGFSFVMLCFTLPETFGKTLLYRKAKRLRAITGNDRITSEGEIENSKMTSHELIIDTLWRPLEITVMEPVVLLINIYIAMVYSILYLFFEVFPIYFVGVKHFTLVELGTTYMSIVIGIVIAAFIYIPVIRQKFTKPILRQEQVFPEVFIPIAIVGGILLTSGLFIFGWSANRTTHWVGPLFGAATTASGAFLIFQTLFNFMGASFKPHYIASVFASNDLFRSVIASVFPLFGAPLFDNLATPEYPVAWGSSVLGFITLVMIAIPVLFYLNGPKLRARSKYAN

Efflux inhibition response, inactive:
NS(=O)(=O)c1ccc(N2N=C(c3ccccc3)CC2c2cccc(Br)c2)cc1 (stereo not given) -2.03%
COc1ccc(N2CCN(C(=O)C3CCCN(c4ncnc5c4nc4n5CCCCC4)C3)CC2)cc1 (stereo not given) -1.48%
CCCCNC(=O)C1CCC(CNc2nc(=S)[nH]c3ccccc23)CC1 (stereo not given) 1.33%
O=C(c1ccoc1)N1CCC2(CC1)Oc1ccc(F)cc1C(=O)C21CC(c2ccc(Cl)cc2)=NO1 (stereo not given) 75.4%
CCOc1cccc2sc(NC(=O)c3ccc(Br)s3)nc12 -0.82%
CC(C)C(=O)N1CCC2(CC1)Oc1ccc(F)cc1C(=O)C21CC(c2ccc(Cl)cc2)=NO1 (stereo not given) 133%
COc1ccc(C(=O)NC2CC(C)(C)Cc3c2cnn3-c2ccccc2)c(OC)c1 (stereo not given) -0.62%
O=C(c1ccoc1)N1CCC2(CC1)Oc1ccc(F)cc1C(=O)C21CC(c2ccccc2)=NO1 (stereo not given) 105%
NC1=NC[C@H](Cc2ccc(O)cc2)N1CCc1cc(C(F)(F)F)cc(C(F)(F)F)c1 -0.65%
COc1ccc(O)c(C(=O)c2cnc3c(c2)CN(C)C(=O)N3)c1 0.72%
O=C(NCCc1ccc(Cl)cc1)C1CCC(CNc2nc(=S)[nH]c3ccccc23)CC1 (stereo not given) -0.35%
COc1ccc(CN2C(=O)C(C)Nc3ncnc(N4CCN(c5ccccc5)CC4)c32)cc1 (stereo not given) -0.25%
COc1cc(OC)c2c(-c3ccccc3)cc(=O)oc2c1C(CCN1CCCC(C)C1)c1ccc(N(C)C)cc1 (stereo not given) -0.53%
COc1ccc(-c2c[n+](CC(=O)N3c4ccccc4Sc4ccccc43)c3n2CCC3)cc1 -2.26%
COc1cccc(N2CCN(C(=O)C3CCCN(c4ncnc5c4nc4n5CCCCC4)C3)CC2)c1 (stereo not given) -0.35%
